High-throughput results from PubChem BioAssay.
VP16 counter = VP16 counterscreen qHTS for inhibitors of ROR gamma transcriptional activity. Potency, µM (series often up to 53.6 µM), usual class: inhibitors. Drosophila S2 Gal4-VP16 UAS-luciferase, luminescence, 20 h. 310,000 tested, 3.5% active. AID 2546, 2010;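 also: Gal4-VP16 expression switched on by copper sulfate through the metallothionein promoter; nearly all actives have a fitted effect of over 50% in size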
Six1-Eya2 inh = qHTS Assay for Inhibitors of the Six1/Eya2 Interaction; AlphaScreen GST-Six1/His-Eya2 binding, biochemical; stronger effect = lower value; activity change, % (concentration not given with the values); 360,000 tested, 0.56% active; AID 651725, 2012; in the data active = activity change below about -65%; inconclusive = mostly about -30% to -63%
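Compounds are tested against tagged Six1 and Eya2 proteins bridged by glutathione donor and nickel acceptor beads; after a one-hour incubation at 37 °C without light, AlphaScreen emission is recorded.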
PKM2 act = qHTS Assay for Activators of Human Muscle isoform 2 Pyruvate Kinase; Pyruvate kinase PKM (Homo sapiens), P14618; purified PKM2, Kinase-Glo ATP luminescence, activation; response scale: 0% is enzyme alone, no compound; Potency, µM (titrated, usually from 57.5 µM), hits mostly activators; 260,000 tested, 0.34% active; also: nearly all actives have a fitted effect of over 55% in size
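hPK-M2, >95% pure; 0.1 mM ADP / 0.5 mM PEP final; imidazole pH7.2 buffer w/ 7 mM MgCl2, 50 mM KCl; 1 h RT; Kinase-Glo lum. Intermediate enzyme activity for dual inhibitor/activator qHTS.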
RORgamma inh = qHTS for inhibitors of ROR gamma transcriptional activity; Drosophila S2 Gal4-RORgamma UAS-luciferase reporter, 20 h; Potency, µM (titrated, usually from 53.6 µM), hits mostly inhibitors; Nuclear receptor ROR-gamma (Mus musculus), P51450; AID 2551, 2010; 310,000 tested, 5.4% active; also: nearly all actives have a fitted effect of over 60% in size
Target sequence (P51450 whole entry, looked up, the tested form may be a part): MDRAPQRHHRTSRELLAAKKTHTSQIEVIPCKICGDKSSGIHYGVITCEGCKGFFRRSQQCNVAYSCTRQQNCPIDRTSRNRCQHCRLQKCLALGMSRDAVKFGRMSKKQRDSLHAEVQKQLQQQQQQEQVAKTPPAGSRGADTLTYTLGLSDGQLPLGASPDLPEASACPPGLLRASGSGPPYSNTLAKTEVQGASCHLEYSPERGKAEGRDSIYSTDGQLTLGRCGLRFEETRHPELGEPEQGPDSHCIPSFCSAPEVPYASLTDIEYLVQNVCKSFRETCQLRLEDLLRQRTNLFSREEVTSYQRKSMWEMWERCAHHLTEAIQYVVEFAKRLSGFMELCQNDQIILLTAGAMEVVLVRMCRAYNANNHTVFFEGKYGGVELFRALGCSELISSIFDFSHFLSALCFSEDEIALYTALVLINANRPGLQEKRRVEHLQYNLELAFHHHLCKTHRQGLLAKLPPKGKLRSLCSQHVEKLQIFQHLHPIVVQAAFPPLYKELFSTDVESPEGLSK
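Compounds are pin-transferred onto Drosophila Schneider cells expressing a copper-inducible Gal4–ROR gamma transactivation domain fusion. After 1 hr, copper sulfate is added to 700 uM final; luciferase is read 20 hr later.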
CtBP-E1A blk = qHTS Assay for Inhibitors of the CtBP/E1A Interaction. activity change, % (test concentration not listed). 340,000 tested, 0.49% active. CtBP / adenovirus E1A interaction (AlphaScreen). AID 651724, 2012. AlphaScreen GST-E1A/His-CtBP binding, 1536-well; stronger effect = lower value; in the data active = activity change below about -65%; inconclusive = mostly about -30% to -63%
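In 5 uL wells, 23 nL compound meets equimolar GST-E1A and His-CtBP (5X stock 125 nM each) for 2 h, 37 °C. Beads (5X, 50 ug/mL) then 1 h, 37 °C, dark.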
Large screens that a line does not name were inactive. Shown are actives, neighbours in structure and some others; about 5.6% of the full set was active somewhere. Unless noted, calls follow the shape of the dose curve; as a rule, active = well fitted curve in the direction sought with a large enough effect; inconclusive = small, poorly fitted or top-dose-only effect, or another doubt; inactive = no such curve, though single readings can be large; an effect the other way counts as inactive or inconclusive.

CC1=C(C(=O)N(C)C)C(c2cccs2)NC(=O)N1 (stereo not drawn)	none
COc1ccccc1C(=O)NCc1n[nH]c(=S)n1Cc1ccccc1	RORgamma inh inconclusive (no result: CtBP-E1A blk)
CCn1c(COc2ccccc2OC)nc2ccccc21	VP16 counter inconclusive, PKM2 act inconclusive, RORgamma inh 13µM (no result: CtBP-E1A blk)
Cc1cc(S(=O)(=O)Nc2ccc3c(c2)COC3=O)ccc1F	PKM2 act 11µM
COc1ccc(/C=N/NC(=O)c2cccs2)c2ccccc12	none (no result: VP16 counter, PKM2 act, RORgamma inh)
Cc1n[nH]c(=O)nc1N/N=C/c1ccc(O)c([N+](=O)[O-])c1	VP16 counter inconclusive, RORgamma inh 11µM
COc1ccc(NC(=S)NC(=O)CC(C)C)c(OC)c1	VP16 counter inconclusive, RORgamma inh inconclusive
CCOc1cc(/C=N/NC(=O)C2CC2)ccc1OC(C)C	none
CCOC(=O)C1=C(C)N(CC)C(=S)NC1c1ccc(Cl)cc1 (stereo not drawn)	VP16 counter 6.3µM, RORgamma inh 7.1µM
CC(C)C[C@H](NC(=O)c1[nH]cnc1C(=O)N[C@@H](C)C(=O)OCc1ccccc1)C(=O)OC(C)(C)C	VP16 counter 15.8µM, RORgamma inh 7.08µM
CSCC[C@H](NC(=O)[C@@H]1CCCN1C(=O)[C@H](CCCN=C(N)N)NC(=O)[C@H](CC(C)C)NC(=O)[C@@H]1CCCN1C(=O)[C@@H](NC(=O)[C@@H](N)CCC(N)=O)C(C)C)C(=O)N[C@H](C(=O)N[C@@H](Cc1ccc(O)cc1)C(=O)N[C@@H](CCCCN)C(=O)O)[C@@H](C)O	none (no result: Six1-Eya2 inh, PKM2 act, CtBP-E1A blk)
COC(=O)c1ccc(OCC(=O)c2ccc(O)cc2O)cc1	VP16 counter 0.89µM, RORgamma inh 0.079µM
COc1cc2[nH]c(=S)nc(NCc3ccc(Cl)cc3)c2cc1OC	VP16 counter 7.08µM, Six1-Eya2 inh inconclusive, RORgamma inh 5.01µM, CtBP-E1A blk inconclusive (no result: PKM2 act)
CCOC(=O)N1CCN(c2ccnc3cc(Cl)ccc23)CC1	none
Cc1cc(C)c(S(=O)(=O)OC[C@H]2C=CC[C@@H](CCC[C@H]3O[C@H](C(=O)OC(C)C)CC[C@@H]3C)O2)c(C)c1	none (no result: Six1-Eya2 inh, PKM2 act, CtBP-E1A blk)
CC1NC(=O)COC1c1ccccc1 (stereo not drawn)	none (no result: VP16 counter, PKM2 act, RORgamma inh)
CC(C)C(=O)N1CCCC1(C)C(=O)Nc1cccc(Oc2ccccc2)c1 (stereo not drawn)	none (no result: VP16 counter, PKM2 act, RORgamma inh)
C/C(=N\NC(N)=S)c1cc(-c2ccccc2)c(-c2ccccc2)s1	VP16 counter 1.4µM, RORgamma inh 0.45µM
COc1ccc(C(=O)COc2ccc(F)cc2)c(O)c1	none
O=C(/C=C/c1cccc(O)c1)c1ccc(N2CCOCC2)cc1	VP16 counter inconclusive, RORgamma inh 3.5µM
Cc1cc(C)nc(N/N=C/c2ccc(N3CCOCC3)cc2)n1	none
Cc1ccc(-c2csc3ncnc(Sc4nnc(CN5CCCCCC5=O)o4)c23)cc1	VP16 counter inconclusive, RORgamma inh 10µM
Fc1ccc2nc(Nc3nc4c(F)cccc4s3)sc2c1	VP16 counter 5.62µM, RORgamma inh 2µM
CC(C)C[C@H](NC(=O)c1[nH]cnc1C(=O)N[C@@H](Cc1ccccc1)C(=O)OCc1ccccc1)C(=O)OCc1ccccc1	VP16 counter 11.2µM, RORgamma inh 11.2µM
O=C1NCCCC1C(=O)N/N=C/c1ccccc1[N+](=O)[O-] (stereo not drawn)	none
O=C(CSC(=S)N1CCN(c2ccccc2)CC1)Nc1nc(-c2ccccc2)c(-c2ccccc2)o1	RORgamma inh 10µM
S=C(NCc1ccccc1)NCc1ccccc1	RORgamma inh inconclusive
Cc1cc2n(n1)C(c1ccccc1Cl)Nc1ccccc1-2 (stereo not drawn)	PKM2 act 18µM
S=C(Nc1ccc(Oc2ccccc2)cc1)N1CCN(c2ccccn2)CC1	VP16 counter inconclusive, RORgamma inh 11µM
Cc1cc(NS(=O)(=O)c2ccc(NC(=O)c3ccc(Cl)nc3)cc2)nc(C)n1	none (no result: VP16 counter, PKM2 act, RORgamma inh)
CCN(CC)c1ccc(/C=N/NC(=O)c2cccc(S(=O)(=O)N3CCOCC3)c2)c(O)c1	VP16 counter 11µM, Six1-Eya2 inh inconclusive, RORgamma inh 2.8µM, CtBP-E1A blk inconclusive
O=S1(=O)C[C@H](N2CCN(CC3CC3)CC2)[C@@H](COCc2ccccc2)N1	none (no result: VP16 counter, PKM2 act, RORgamma inh)
COc1ccc(/C=N/Nc2nc(=O)[nH]nc2C)cc1OC	RORgamma inh 11µM
CCCCN(CC)C(=O)c1oc2ccc(S(=O)(=O)N3CCCC3)cc2c1C	none (no result: PKM2 act)
